In the supplement of paper PMC11732987, “Enantioselective OTUD7B fragment discovery through chemoproteomics screening and high-throughput optimisation” (Communications Chemistry, 2025):

Experiments:
Assay in all cases: log2 ratio of Biotin-Ahx-Ub-VS probe labelling (fragment/DMSO); higher = less target engagement (more negative = stronger competition), active = hit call of the paper (q ≤ 0.05, log2 ratio ≤ -1)
Conditions in all cases: compound concentration: 200 uM; treatment time: 3 h
OTUD6B = target: T1, OTUD6B (UniProt Q8N6M0)
T1 sequence (whole entry): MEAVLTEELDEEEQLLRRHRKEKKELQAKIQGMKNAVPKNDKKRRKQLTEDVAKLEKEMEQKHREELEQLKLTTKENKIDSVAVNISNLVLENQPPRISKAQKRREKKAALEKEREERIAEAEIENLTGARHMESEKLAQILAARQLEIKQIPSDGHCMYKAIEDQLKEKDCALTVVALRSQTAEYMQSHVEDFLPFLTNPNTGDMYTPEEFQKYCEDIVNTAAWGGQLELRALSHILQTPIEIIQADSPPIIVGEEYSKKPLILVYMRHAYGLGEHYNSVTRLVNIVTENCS
How it was run: (§1)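 Fragment (200 µM) or vehicle was incubated for 3 h with triplicate HEK293T lysate samples of 495 µg, which were then treated with Biotin-Ahx-Ub-VS at 0.5 µM final for 1 h. Labelled DUBs were enriched on NeutrAvidin, digested with LysC and trypsin, and analysed by diaPASEF LC-MS/MS. Values are average log2 fragment/vehicle ratios from an unpaired t-test on global-median-normalised Spectronaut label-free quantities, using proteins with ≥2 unique peptides.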

OTUD7B = target: T2, OTUD7B (UniProt Q6GQQ9)
T2 sequence (whole entry): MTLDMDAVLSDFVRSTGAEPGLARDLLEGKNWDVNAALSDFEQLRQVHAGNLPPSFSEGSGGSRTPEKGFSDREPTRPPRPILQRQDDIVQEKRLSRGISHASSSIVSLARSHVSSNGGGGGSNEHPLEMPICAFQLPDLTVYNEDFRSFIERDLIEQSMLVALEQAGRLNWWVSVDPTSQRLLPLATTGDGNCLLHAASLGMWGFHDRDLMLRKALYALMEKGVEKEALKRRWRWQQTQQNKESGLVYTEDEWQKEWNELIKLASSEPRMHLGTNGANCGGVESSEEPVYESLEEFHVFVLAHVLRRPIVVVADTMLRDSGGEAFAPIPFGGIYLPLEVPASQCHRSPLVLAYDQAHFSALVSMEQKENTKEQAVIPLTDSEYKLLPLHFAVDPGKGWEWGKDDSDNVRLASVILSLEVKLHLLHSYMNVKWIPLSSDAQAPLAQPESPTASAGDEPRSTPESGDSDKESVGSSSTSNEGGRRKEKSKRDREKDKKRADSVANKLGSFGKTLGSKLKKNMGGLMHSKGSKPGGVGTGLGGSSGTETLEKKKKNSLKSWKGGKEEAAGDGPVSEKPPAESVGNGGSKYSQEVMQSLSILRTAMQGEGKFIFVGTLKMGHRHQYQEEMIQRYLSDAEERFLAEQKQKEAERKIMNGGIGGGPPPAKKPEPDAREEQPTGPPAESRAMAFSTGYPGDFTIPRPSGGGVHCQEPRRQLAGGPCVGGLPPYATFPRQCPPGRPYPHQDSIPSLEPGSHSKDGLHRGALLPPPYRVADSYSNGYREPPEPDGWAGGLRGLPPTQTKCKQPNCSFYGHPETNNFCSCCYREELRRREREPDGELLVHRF
How it was run: as §1

PRPF8 = PRPF8 (UniProt Q6P2Q9)
How it was run: as §1

PSMD7 = target: T3, PSMD7 (UniProt P51665)
T3 sequence (whole entry): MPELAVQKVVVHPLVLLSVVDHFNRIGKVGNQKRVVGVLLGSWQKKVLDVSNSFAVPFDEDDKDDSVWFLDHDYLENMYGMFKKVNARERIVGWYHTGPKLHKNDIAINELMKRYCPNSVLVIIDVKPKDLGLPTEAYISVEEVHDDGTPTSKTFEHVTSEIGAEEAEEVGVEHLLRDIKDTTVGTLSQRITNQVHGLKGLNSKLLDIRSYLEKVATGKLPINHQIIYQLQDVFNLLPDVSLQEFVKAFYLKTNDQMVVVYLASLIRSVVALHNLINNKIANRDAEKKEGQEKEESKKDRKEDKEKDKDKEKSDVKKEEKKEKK
How it was run: as §1

UCHL1 = UCHL1 (UniProt P09936)
UCHL1, sequence (P09936 whole entry, looked up): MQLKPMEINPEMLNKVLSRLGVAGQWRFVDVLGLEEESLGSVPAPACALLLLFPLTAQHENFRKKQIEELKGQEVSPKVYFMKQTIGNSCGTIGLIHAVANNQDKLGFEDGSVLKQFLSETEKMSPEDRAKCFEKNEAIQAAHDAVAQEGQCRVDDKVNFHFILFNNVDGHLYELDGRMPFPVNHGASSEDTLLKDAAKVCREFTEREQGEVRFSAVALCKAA
How it was run: as §1

UCHL3 = target: T4, UCHL3 (UniProt P15374)
T4 sequence (whole entry): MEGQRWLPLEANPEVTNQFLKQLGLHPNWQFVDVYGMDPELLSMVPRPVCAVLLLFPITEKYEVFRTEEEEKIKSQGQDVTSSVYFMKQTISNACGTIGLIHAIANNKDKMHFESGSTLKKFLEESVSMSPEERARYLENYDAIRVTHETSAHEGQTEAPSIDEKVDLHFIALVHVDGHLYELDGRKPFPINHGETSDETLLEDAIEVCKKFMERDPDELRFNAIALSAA
How it was run: as §1

UCHL5 = target: T5, UCHL5 (UniProt Q9Y5K5)
T5 sequence (whole entry): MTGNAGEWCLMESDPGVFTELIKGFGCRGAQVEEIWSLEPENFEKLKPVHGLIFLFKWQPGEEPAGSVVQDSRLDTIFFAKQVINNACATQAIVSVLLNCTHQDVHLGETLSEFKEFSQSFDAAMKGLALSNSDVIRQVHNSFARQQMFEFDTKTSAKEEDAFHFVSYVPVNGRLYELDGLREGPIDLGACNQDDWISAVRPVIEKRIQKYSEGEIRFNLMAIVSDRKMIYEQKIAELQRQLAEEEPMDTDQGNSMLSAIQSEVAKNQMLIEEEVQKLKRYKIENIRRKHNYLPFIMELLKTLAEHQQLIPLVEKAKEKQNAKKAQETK
How it was run: as §1

USP10 = USP10 (UniProt Q14694)
USP10, sequence (Q14694 whole entry): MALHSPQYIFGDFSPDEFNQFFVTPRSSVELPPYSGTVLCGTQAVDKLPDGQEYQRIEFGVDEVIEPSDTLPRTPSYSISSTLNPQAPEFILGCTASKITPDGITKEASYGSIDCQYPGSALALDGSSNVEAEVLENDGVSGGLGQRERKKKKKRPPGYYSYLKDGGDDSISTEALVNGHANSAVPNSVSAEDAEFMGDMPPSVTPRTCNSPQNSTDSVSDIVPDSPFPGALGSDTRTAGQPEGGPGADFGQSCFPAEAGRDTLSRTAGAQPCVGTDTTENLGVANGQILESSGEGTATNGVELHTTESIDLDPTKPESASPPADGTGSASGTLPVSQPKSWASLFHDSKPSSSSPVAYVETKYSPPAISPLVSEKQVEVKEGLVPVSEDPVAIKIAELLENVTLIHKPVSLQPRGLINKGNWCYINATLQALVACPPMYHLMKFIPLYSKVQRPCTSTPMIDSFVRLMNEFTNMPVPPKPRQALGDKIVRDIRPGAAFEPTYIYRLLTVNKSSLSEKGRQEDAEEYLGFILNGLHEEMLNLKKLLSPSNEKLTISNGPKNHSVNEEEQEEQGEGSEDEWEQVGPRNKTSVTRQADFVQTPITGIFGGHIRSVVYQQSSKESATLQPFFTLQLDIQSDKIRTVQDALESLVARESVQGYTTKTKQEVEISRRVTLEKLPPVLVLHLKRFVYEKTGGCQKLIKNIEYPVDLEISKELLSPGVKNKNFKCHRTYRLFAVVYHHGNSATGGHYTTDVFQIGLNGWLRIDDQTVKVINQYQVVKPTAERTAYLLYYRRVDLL
How it was run: as §1

USP15 = target: T6, USP15 (UniProt Q9Y4E8)
T6 sequence (whole entry): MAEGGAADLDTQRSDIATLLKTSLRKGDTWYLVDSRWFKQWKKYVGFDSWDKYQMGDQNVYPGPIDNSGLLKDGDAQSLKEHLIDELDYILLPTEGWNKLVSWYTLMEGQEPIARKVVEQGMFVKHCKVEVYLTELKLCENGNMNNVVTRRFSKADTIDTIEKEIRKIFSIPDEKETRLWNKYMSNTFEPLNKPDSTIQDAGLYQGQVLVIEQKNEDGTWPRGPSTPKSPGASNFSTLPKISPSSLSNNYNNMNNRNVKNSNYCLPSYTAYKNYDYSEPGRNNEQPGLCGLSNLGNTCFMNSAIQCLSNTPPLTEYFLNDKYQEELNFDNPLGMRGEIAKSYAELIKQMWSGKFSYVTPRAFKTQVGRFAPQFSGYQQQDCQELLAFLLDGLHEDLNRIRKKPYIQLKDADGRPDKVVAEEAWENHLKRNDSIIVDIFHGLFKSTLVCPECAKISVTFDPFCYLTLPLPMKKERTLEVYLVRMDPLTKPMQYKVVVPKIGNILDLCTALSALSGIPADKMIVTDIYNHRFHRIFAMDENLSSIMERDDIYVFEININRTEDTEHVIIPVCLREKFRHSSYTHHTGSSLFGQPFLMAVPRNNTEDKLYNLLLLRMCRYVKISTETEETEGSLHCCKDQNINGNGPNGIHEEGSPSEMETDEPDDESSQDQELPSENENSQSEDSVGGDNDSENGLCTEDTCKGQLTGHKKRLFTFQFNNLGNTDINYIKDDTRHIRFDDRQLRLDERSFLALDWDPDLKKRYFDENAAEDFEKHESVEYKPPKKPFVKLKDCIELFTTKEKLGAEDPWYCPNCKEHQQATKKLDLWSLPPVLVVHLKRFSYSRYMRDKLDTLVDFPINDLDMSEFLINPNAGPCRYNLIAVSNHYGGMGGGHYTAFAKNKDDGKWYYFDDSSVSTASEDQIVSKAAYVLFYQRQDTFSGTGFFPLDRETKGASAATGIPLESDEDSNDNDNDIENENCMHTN
How it was run: as §1

USP16 = USP16 (UniProt Q9Y5T5)
USP16, sequence (Q9Y5T5 whole entry, looked up): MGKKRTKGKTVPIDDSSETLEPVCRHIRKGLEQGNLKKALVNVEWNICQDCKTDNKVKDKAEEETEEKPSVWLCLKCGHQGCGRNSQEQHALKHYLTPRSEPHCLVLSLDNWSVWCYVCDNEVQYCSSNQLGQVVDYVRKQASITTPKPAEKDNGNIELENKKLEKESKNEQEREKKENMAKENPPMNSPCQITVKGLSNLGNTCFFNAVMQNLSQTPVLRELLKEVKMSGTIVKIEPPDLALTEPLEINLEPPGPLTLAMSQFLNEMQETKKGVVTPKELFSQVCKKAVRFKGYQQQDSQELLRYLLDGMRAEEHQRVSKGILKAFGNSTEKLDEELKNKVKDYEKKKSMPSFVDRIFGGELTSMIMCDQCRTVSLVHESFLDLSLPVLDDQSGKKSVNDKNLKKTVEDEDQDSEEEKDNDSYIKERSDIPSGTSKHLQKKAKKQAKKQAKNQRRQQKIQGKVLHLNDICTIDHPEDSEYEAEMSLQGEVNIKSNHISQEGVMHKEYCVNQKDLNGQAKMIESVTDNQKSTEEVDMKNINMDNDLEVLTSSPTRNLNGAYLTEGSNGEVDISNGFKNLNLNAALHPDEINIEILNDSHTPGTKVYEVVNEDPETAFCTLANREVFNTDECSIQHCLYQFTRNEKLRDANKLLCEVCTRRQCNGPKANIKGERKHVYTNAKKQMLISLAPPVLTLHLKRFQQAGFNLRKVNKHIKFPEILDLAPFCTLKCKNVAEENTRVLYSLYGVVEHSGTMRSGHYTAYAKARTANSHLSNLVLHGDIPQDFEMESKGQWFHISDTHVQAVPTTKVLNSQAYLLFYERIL
How it was run: as §1

Measured: log2 ratio of Biotin-Ahx-Ub-VS probe labelling

O=C(CCl)Nc1ccc(F)cc1Cl
inactive: OTUD6B -0.388 | OTUD7B -0.667 | PRPF8 0.079 | PSMD7 -0.115 | UCHL1 -1.44 | UCHL3 -0.112 | UCHL5 -0.49 | USP10 -0.129 | USP15 0.0309 | USP16 -0.265
